Records with an inconclusive call do not appear. Activity calls are given as the source filed them. The calls were made as follows: active = hit-call score of the fitted dose curve at least 0.9, where 1 is the maximum; inconclusive = response in the unintended direction; inactive = score below 0.9.
Each compound was assayed against Androgen receptor (Homo sapiens) (UniProt P10275) (assay: ATG_AR_TRANS: Attagene TRANS-FACTORIAL HepG2 Assay for human Androgen Receptor (AR) (AID 2282973)). Conditions: HepG2 Attagene TRANS-FACTORIAL AR reporter transcription.
Chain of Androgen receptor (Homo sapiens) (P10275 whole entry, looked up, the tested form may be a part): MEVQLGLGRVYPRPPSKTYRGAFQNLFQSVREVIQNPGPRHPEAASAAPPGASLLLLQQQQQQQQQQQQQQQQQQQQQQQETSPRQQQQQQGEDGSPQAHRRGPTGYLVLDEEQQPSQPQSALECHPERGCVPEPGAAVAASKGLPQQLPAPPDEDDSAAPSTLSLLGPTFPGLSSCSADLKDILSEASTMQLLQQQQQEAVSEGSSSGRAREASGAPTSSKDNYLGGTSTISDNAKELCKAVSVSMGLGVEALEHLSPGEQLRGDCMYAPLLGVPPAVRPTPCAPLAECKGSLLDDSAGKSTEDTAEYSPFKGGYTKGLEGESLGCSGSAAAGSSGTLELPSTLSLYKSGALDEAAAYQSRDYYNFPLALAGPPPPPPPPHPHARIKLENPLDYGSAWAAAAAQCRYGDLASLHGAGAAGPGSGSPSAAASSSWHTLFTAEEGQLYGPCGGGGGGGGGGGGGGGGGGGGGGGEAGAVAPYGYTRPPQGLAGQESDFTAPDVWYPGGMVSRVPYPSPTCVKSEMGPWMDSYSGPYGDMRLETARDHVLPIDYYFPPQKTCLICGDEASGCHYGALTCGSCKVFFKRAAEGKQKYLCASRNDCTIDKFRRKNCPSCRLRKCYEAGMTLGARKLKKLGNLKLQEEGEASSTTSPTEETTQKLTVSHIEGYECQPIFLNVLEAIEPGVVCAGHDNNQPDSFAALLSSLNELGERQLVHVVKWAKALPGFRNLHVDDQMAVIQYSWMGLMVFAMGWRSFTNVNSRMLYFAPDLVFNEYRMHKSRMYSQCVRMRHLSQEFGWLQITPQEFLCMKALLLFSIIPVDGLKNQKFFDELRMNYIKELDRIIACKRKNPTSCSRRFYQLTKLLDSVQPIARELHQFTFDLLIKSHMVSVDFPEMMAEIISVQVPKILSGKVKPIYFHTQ
In short: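 Steps: transfect HepG2 with multiple GAL4-UAS reporter transcription units (TRANS format, exogenous NR-Gal4 protein); dose 24 h; isolate RNA, reverse-transcribe, PCR-amplify, FAM-label, HpaI-digest; resolve by capillary electrophoresis. Positive direction vs DMSO.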

Compound	outcome
CN(C)Cc1ccccc1O	inactive
O=C(Cl)C(F)(F)C(F)(F)C(F)(F)C(F)(F)C(F)(F)C(F)(F)C(F)(F)F	inactive
CCc1cccc(C)c1N	inactive
CC(C)(C)NC(N)=O	inactive
OCc1cccc(Oc2ccccc2)c1	inactive
CCCCCCCCCCCCCCCCCC[N+](C)(C)Cc1ccccc1	inactive
CCCCC1CCC(O)CC1 (stereo not given)	inactive
CCCCC/C=C\CCC=O	inactive
OCCNCc1ccccc1	inactive
CC(C)(C)c1cc(O)c(C(C)(C)C)cc1O	inactive
O=C(c1ccccc1)c1ccccc1	inactive
CC(C)CC(=O)CC(C)CC(C)C (stereo not given)	inactive
OCC(O)CC(F)(F)C(F)(F)C(F)(F)C(F)(F)F (stereo not given)	inactive
O=S(=O)(O)C(F)(F)C(F)(F)C(F)(F)C(F)(F)C(F)(F)C(F)(F)C(F)(F)C(F)(F)C(F)(F)C(F)(F)F	inactive
CC1COC(=O)O1 (stereo not given)	inactive
CC(=O)OCc1ccccc1	inactive
C[N+](C)(CCCNS(=O)(=O)CCC(F)(F)C(F)(F)C(F)(F)C(F)(F)C(F)(F)C(F)(F)F)CC(=O)[O-]	inactive
CCN(CCO)S(=O)(=O)C(F)(F)C(F)(F)C(F)(F)C(F)(F)C(F)(F)C(F)(F)C(F)(F)C(F)(F)F	inactive
FC1CC(F)(F)C(F)(F)C1(F)F (stereo not given)	inactive
C=C(C)[C@@H]1CCC2=CCC[C@@H](C)[C@]2(C)C1	inactive

Compound	outcome
C=CCOCC(CO)(CO)CO	inactive
Nc1ccc(N)c2c1C(=O)c1ccccc1C2=O	inactive
CCCOC(=O)c1ccc(C(=O)OCCC)nc1	inactive
CCc1c(C)cc(N)c(CC)c1N	inactive
CC(=O)Nc1ccc(S(N)(=O)=O)cc1	inactive
CCCCCCCCCCOC(=O)c1ccccc1C(=O)OCCCCCCCC	inactive
CC(CC=O)CCCC(C)(C)O (stereo not given)	inactive
CC=CC(=O)OCC(C)C	inactive
O=c1cc(-c2ccccc2)oc2ccc3ccccc3c12	inactive
CC(C)CCCC(C)CCO (stereo not given)	inactive
NC(=O)C(F)(F)C(F)(F)C(F)(F)C(F)(F)C(N)=O	inactive
O=C(O)c1cccc(Cl)n1	inactive
C=COCCCC	inactive
CC1=CCC2C(C1)C2(C)C (stereo not given)	inactive
O=S(=O)(c1ccc(OCc2ccccc2)cc1)c1ccccc1O	inactive
C=CC(=O)OCCCCCCCC(C)C	inactive
CC(=N[Si](C)(C)C)O[Si](C)(C)C	inactive
CCOC(OCC)C(=O)c1ccccc1	inactive
CCCCCCCCCC(C)=O	inactive
CCCCCCCCSCCO	inactive

Source: PubChem BioAssay (EPA / NIEHS)
